The nature of the assay: High Content Assay for Compounds that inhibit the Assembly of the Perinucleolar Compartment: PC3M Cytotoxicity. An excerpt:
High Content Assay for Compounds that inhibit the Assembly of the Perinucleolar Compartment
NIH Chemical Genomics Center [NCGC]
NIH Molecular Libraries Probe Centers Network [MLPCN]
Assay Submitter (PI): Sui Huang, Northwestern University, Feinberg School of Medicine, Cell and Molecular Biology, Chicago, Illinois.
The perinucleolar compartment (PNC) is a non-membrane-bound nuclear subdomain that is associated with but structurally distinct from the nucleolus. The PNC is a heritable trait, in which the number of PNCs per cell in daughter cells often mimics that of their mother cells. The PNC is heterogeneous in shape, is stable through interphase, disassembles during mitosis, and reassembles in early G1. The PNC is concentrated with newly synthesized RNA polymerase III (pol III) RNAs (MRP RNA, RNAse P H1 RNA, hY RNAs[hY1, 2, 5], Alu RNA, and SRP [7SL] RNA) and RNA binding proteins (nucleolin, PTB, CUG-BP, KSRP, Raver1, Raver2, and Rod).
Extensive in vitro studies have shown that the PNC is unique to tumor cells and preferentially forms in tumor cells derived from solid tissues. […]
5. Luminescencent signal was detected on a Viewlux CCD based imager (PerkinElmer) with a clear filter and a 30 second integration time. […]

Inconclusive results are not listed. Where a call stands in place of a potency, no number is given. Active and inactive are the calls of the source. Calls follow the shape of the dose curve; as a rule, active = well fitted inhibition curve with a large enough effect; inconclusive = small, poorly fitted or top-dose-only effect; inactive = flat fitted curve, though single readings scatter.

For `Cc1ccc(C(O)(C(=O)NNC(=O)CN2CCN(C)CC2)c2ccc(C)cc2)cc1`, the Potency result is “inactive”. With `Cc1c2ccncc2c(C)c2c1[nH]c1ccccc12` the figure was 31.6 µM (active).

Values taken from PubChem BioAssay AID2733 (National Center for Advancing Translational Sciences (NCATS), 2010).
